Assay results: PubChem BioAssay
“And” between values parts separate entries of the source, which are not always exact repeats. Identical values can stand only once. Results filed as inconclusive are left out. The source made the active and inactive calls. Cut-off read from the data, not from the text of the source, unless noted: active = inhibition above about 80%; inactive = the rest.

Columns and labels:
[1] = growth inhibition of DIPG glioma cells, dose response, cell-based, SU-DIPG-XIII, MIPE4.0, CellTiter-Glo, qHTS (AID 1347061; cut-off not given, nearly all actives have AC50 up to about 37 µM;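 note: cells exposed to compound for 48 hours before readout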); settings: SU-DIPG-XIII viability, CellTiter-Glo ATP luminescence
[2] = growth inhibition of DIPG glioma cells, dose response, cell-based, JHH-DIPG-1, MIPE4.0, CellTiter-Glo, qHTS (AID 1347062; cut-off not given, nearly all actives have AC50 up to about 27 µM;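 for AC50: cells exposed to compound for two days before readout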); settings: JHH-DIPG-1 viability, CellTiter-Glo ATP luminescence
[3] = viability loss in pontine glioma line – cell-based, SU-DIPG-XXV, MIPE5.0, CellTiter-Glo, qHTS, dose response (AID 1347065; cut-off not given, nearly all actives have AC50 up to about 26 µM;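 note: cells exposed to compound for 48 hours before ATP readout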); settings: CellTiter-Glo ATP luminescence
[4] = SU-DIPG-VI glioma cell viability, MIPE4.0 library, CellTiter-Glo luminescence, qHTS (AID 1347066; cut-off not given, nearly all actives have AC50 up to about 30 µM;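 note: cells exposed to compound for 48 hours before readout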); settings: CellTiter-Glo ATP luminescence
[5] = SU-DIPG-XXV glioma cell viability, MIPE5.0 library, qHTS (AID 1347068; cut-off not given, nearly all actives have IC50 up to about 30 µM)
[6] = JHH-DIPG-1 glioma cell viability, MIPE5.0 library, CellTiter-Glo luminescence, qHTS (AID 1347067; cut-off not given, nearly all actives have AC50 up to about 26 µM;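 note: cells exposed to compound for 48 hours before readout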); settings: JHH-DIPG-1 glioma viability, CellTiter-Glo ATP luminescence
[7] = growth inhibition of DIPG glioma cells, dose response, cell-based, SU-DIPG-IV, MIPE4.0, CellTiter-Glo, qHTS (AID 1347063; cut-off not given, nearly all actives have AC50 up to about 30 µM;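 note: compound exposure lasted 48 hours before the viability readout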); settings: SU-DIPG-IV viability, CellTiter-Glo ATP luminescence
[8] = sensitizers of A549 cells to miR-34 induction, primary screen, imaging, A549 dox-inducible miR-34, nuclei and caspase counts (AID 1347080;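 active = compounds whose cell count with miR-34 switched on is under 0.7 times the count with it off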); settings: A549 miR-34 inducible, Hoechst nuclei count, 48 h
[9] = modifiers of HSF1 nuclear foci, imaging, Selleck Cancer Library (AID 1347162; in the data active = plate-normalised HSF1 focus index below about 0.46); settings: human cells, at 10 µM; SSMD: measured here: HSF1 foci SSMD mean; cell count: measured here: cell number; plate-normalised HSF1 focus index: stronger effect = lower value
[10] = survival rescue of mitochondrial mutant cells in low glucose, primary screen, MELAS cybrids, Rieske KO mouse fibroblasts, CellTiter-Glo (AID 1508586;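 active = mean z-score across replicates of 1.96 or higher in either the MELAS or the Rieske mutant cell line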;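 note: z relative to plate mean and SD of compound and empty wells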)
[11] = LFS_MB_P medulloblastoma growth inhibition, cell-based, chromothripsis tumors, cisplatin or BGB combos (AID 1671449); settings: LFS_MB_P medulloblastoma cells;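 note: cells exposed for 96 hours; 0% = vehicle DMSO and 100% = killing by high DMSO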
[12] = HDN33 neuroblastoma growth inhibition, cell-based, chromothripsis tumors, cisplatin or BGB combos (AID 1671450); settings: HDN33 neuroblastoma cells, stronger effect = higher value;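 note: cells exposed to compound for four days; 0% = vehicle DMSO and 100% = cell killing by high DMSO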
[13] = ICB984 medulloblastoma cell growth inhibition, synergistic combos for chromothripsis tumors, cisplatin or BGB combos (AID 1671451; call rule not given here;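 note: cells exposed for 96 hours before readout; 0% = vehicle DMSO and 100% = killing by high DMSO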); settings: ICB984 medulloblastoma cells, drug combinations, stronger effect = higher value
[14] = LFS_MB_1R medulloblastoma cell growth inhibition, synergistic combos for chromothripsis tumors, cisplatin or BGB combos (AID 1671452); settings: LFS_MB_1R medulloblastoma cells, stronger effect = higher value;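 note: cells exposed for 96 hours before readout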
[15] = HTB85 osteosarcoma cell growth inhibition, synergistic combos for chromothripsis tumors, BGB or cisplatin IC20 combos (AID 1671453); settings: HTB85 osteosarcoma cells, drug combinations, stronger effect = higher value;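 note: cells exposed for 96 hours before readout; 0% = vehicle DMSO and 100% = high DMSO killing control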
[16] = MDA-MB-436 breast carcinoma cell growth inhibition, synergistic combos for chromothripsis tumors, BGB or cisplatin combos (AID 1671458; call rule not given here;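 note: cells exposed for 96 hours; 0% = vehicle DMSO and 100% = killing by high DMSO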); settings: MDA-MB-436 breast carcinoma growth inhibition, drug combinations, stronger effect = higher value
[17] = growth inhibition of BT084 medulloblastoma cells, cell-based, ICGC_MB145, cisplatin and BGB IC40 combos (AID 1671461); settings: drug combinations, stronger effect = higher value;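 note: cells exposed to drugs for 96 hours; 0% = vehicle DMSO and 100% = high DMSO full killing control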
[18] = growth inhibition of RCMB18 medulloblastoma cells, cell-based, cisplatin and BGB IC40 combos (AID 1671462); settings: stronger effect = higher value;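 note: cells exposed to compound for four days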
[19] = growth inhibition of CRL1545 osteosarcoma cells, cell-based, cisplatin and BGB IC20 combos (AID 1671464); settings: stronger effect = higher value;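 note: cells exposed to compound for 96 hours before readout; 0% = vehicle DMSO and 100% = high DMSO killing control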
[20] = measured here: combination with BGB IC40, at 0.05 µM
[21] = measured here: with BGB IC20 combination, at 0.5 µM
[22] = measured here: with cisplatin IC20 combination, at 0.5 µM
[23] = measured here: combination with cisplatin, at 0.5 µM

O=C(N[C@@H](c1ccccc1)[C@@H]1CCCCN1)c1cccc(C(F)(F)F)c1Cl
outcome [1]: inactive | outcome [2]: inactive | AC50 [3]: 20.9 µM (active) | outcome [4]: inactive | outcome [5]: inactive

CN(C)/[N+]([O-])=N/Oc1cc(ON[N+](=O)N2CCN(C(=O)c3cc(Cc4n[nH]c(=O)c5ccccc45)ccc3F)CC2)c([N+](=O)[O-])cc1[N+](=O)[O-]
AC50 [1]: 20.9 µM (active) | AC50 [2]: 13.2 µM (active) | outcome [4]: inactive

CCOC(=O)N[C@@H]1CC[C@@H]2[C@@H](C1)C[C@H]1C(=O)O[C@H](C)[C@H]1[C@H]2/C=C/c1ccc(-c2cccc(F)c2)cn1
outcome [1]: inactive | outcome [2]: inactive | outcome [4]: inactive | outcome [6]: inactive | outcome [5]: inactive

Clc1cc(Cl)cc(CNc2ncncc2-c2ccc3c(c2)OCO3)c1
outcome [1]: inactive | outcome [2]: inactive | outcome [4]: inactive

CCN1CCN(C(=O)N[C@H](C(=O)N[C@@H]2C(=O)N3C(C(=O)O)=C(CSc4nnnn4C)CS[C@@H]23)c2ccc(O)cc2)C(=O)C1=O
outcome [1]: inactive | outcome [2]: inactive | outcome [4]: inactive

Cc1c(-c2cccc3c(CCCOc4cccc5ccccc45)c(C(=O)O)n(Cc4cccnc4)c23)c(COc2ccc(N3CCN([S+](=O)([O-])N(C)C)CC3)cc2)nn1C
outcome [1]: inactive | outcome [2]: inactive | AC50 [4]: 23.5 µM (active)

CNCc1ccc(-c2[nH]c3cc(F)cc4c3c2CCNC4=O)cc1
outcome [1]: inactive | outcome [7]: inactive | outcome [4]: inactive | fold change ([8]; stronger effect = lower value, cell number ratio, induced over uninduced): 0.956 (inactive) | fold change ([8]; measured here: relative caspase fold change +Dox/-Dox): 1.62 | cell count ([8]; measured here: total cells with miR-34 induction, stronger effect = lower value): 6530 | cell count ([8]; measured here: total cells without miR-34 induction): 6840 | SSMD [9]: 2.12 | cell count [9]: 7610 | plate-normalised HSF1 focus index [9]: 1.13 (inactive) | z-score ([10]; MELAS cybrid survival, CellTiter-Glo 48 h, stronger effect = higher value): -0.49 (inactive) | z-score ([10]; Rieske KO mouse fibroblast survival, CellTiter-Glo 72 h): -0.266 | inhibition ([11]; at 0.5 µM, stronger effect = higher value): 11.2% (inactive) and -4.36% (inactive) | inhibition ([11]; measured here: combination with BGB IC20, at 0.005 µM): -33.6% and -11.5% | inhibition ([11]; measured here: combination with BGB IC40, at 0.005 µM): -21.8% and 22.8% | inhibition [11, 20]: -33.3% and -12.4% | inhibition ([11]; measured here: combination with cisplatin, at 0.5 µM, stronger effect = higher value): -17.5% and -5.55% | inhibition ([11]; measured here: combination with cisplatin, at 5 µM, stronger effect = higher value): -45.3% and -35.9% | inhibition ([12]; BGB combo, at 5 µM): -25.2% and 11.9% | inhibition ([12]; at 0.5 µM): -14.8% (inactive) and 14.3% (inactive) | inhibition ([12]; cisplatin combo, at 5 µM): -4.69% and 14.3% | inhibition [12, 21]: -21.7% and 13.3% | inhibition [12, 22]: -14.7% and 11.6% | inhibition ([12]; single agent, at 5 µM): 9.94% and 30.8% | inhibition ([13]; BGB IC20 combo, at 0.005 µM): -15.3% and 7.74% | inhibition ([13]; BGB IC40 combo, at 0.005 µM): -14.9% and -10.3% | inhibition ([13]; BGB IC40 combo, at 0.05 µM): -15.6% and -2.1% | inhibition ([13]; at 0.5 µM): -18% (inactive) and -11.9% (inactive) | inhibition ([13]; cisplatin combo, at 0.05 µM): -19.7% and -5.77% | inhibition ([13]; cisplatin combo, at 0.5 µM): -11.2% and -6.08% | inhibition ([13]; cisplatin combo, at 5 µM): -48.3% and -31.5% | inhibition ([13]; measured here: 5 uM single agent, at 5 µM): 4.24% and 12.5% | inhibition ([14]; at 0.5 µM): -10.6% (inactive) and -7.69% (inactive) | inhibition [14, 20]: -6.36% and 4.87% | inhibition [14, 23]: 19.1% and -25% | inhibition ([14]; measured here: combination with cisplatin, at 5 µM): -18.5% and -25.3% | inhibition ([15]; at 0.5 µM): -0.57% (inactive) and 3.23% (inactive) | inhibition ([15]; measured here: with BGB IC20, at 0.5 µM): -24.5% and -14.6% | inhibition ([15]; measured here: with BGB IC20, at 5 µM): -20.2% and -0.361% | inhibition ([15]; measured here: with cisplatin IC20, at 0.5 µM): 6.68% and 16.2% | inhibition ([15]; measured here: with cisplatin IC20, at 5 µM): -9.57% and 9.16% | inhibition ([15]; single agent, at 5 µM): -2.29% and 13.1% | inhibition ([16]; at 0.5 µM): 2.86% (inactive) and 14.9% (inactive) | inhibition ([16]; measured here: BGB combination, at 0.5 µM): -19.1% and 0.063% | inhibition ([16]; measured here: BGB combination, at 5 µM): -12.9% and -16% | inhibition ([16]; measured here: cisplatin combination, at 0.5 µM): 9.87% and 19.6% | inhibition ([16]; measured here: cisplatin combination, at 5 µM): 31.2% and 24.2% | inhibition ([17]; at 0.5 µM): -22% (inactive) and 7.71% (inactive) | inhibition ([17]; cisplatin combination, at 0.5 µM): -60.7% and -23.3% | inhibition ([17]; cisplatin combination, at 5 µM): -41.6% and -18% | inhibition ([17]; measured here: BGB IC40 combination 0.05 uM, at 0.05 µM): 24.6% and 0.2% | inhibition ([17]; single agent, at 5 µM): -4.29% and -11.5% | inhibition ([18]; at 0.5 µM): -28.5% (inactive) and -5.9% (inactive) | inhibition ([18]; cisplatin combo, at 5 µM): -30.1% and -29% | inhibition ([18]; measured here: BGB IC40 combination, at 0.05 µM): -11.1% and 4.25% | inhibition [18, 23]: -71.1% and 1.49% | inhibition ([18]; single agent, at 5 µM): -19.5% and -1.31% | inhibition ([19]; at 0.5 µM): 3.62% (inactive) and -10.7% (inactive) | inhibition [19, 21]: -15.5% and 1.35% | inhibition [19, 22]: 11.8% and -18.6% | inhibition ([19]; single agent, at 0.05 µM): 15.8% and 33% | inhibition ([19]; single agent, at 5 µM): 1.41% and -6.63%
